Laboratory results reported in paper PMC12820563, “FoxP3 forms a head-to-head dimer in vivo and stabilizes its multimerization on adjacent microsatellites”.
In all, about 16,000 sequences were measured (“rpm ratio (pull-down/input)”: median about 0.94, highest 2% from about 1.7 on). The list comes from a sample in which the highest values are over-represented; it also holds similar and randomly drawn sequences.

Target: T1, MBP-FoxP1dN (Mus musculus, UniProt P58462 326-579)
T1 sequence: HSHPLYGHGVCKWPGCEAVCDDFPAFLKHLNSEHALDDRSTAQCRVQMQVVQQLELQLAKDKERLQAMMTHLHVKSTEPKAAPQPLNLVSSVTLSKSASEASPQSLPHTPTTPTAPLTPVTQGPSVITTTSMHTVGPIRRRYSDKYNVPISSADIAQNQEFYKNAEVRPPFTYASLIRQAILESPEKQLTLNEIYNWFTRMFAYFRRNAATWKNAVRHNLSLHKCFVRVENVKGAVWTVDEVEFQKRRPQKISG
Assay: PD-seq (MBP pull-down with sequencing); 20 mM Tris-HCl pH 7.5, 100 mM NaCl, 1.5 mM MgCl2, 0.4 uM protein, 0.1 uM dsDNA library, 30 min, room temperature, amylose pull-down; high values mean tight binding
Details: protein: recombinant; tags: His6-MBP; chain copies: 2; dsDNA, one strand shown
Method in brief: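 Binding is reads-per-million enrichment of pull-down over input, with replicates pooled. It comes from 30 min room-temperature incubation in Tris pH 7.5 buffer with NaCl and MgCl2 of 0.4 µM His6-MBP-tagged, N-terminally truncated mouse FoxP3 or FoxP1 fragment from E. coli with 0.1 µM Klenow-filled degenerate double-stranded DNA library, followed by amylose resin capture, three washes and Illumina sequencing of the released DNA.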

Row | Sequence | binding signal
1 | GATGATTGTTCTCCCAGCTGATGAATTCTTCTGATCGAGTAAACAAATTTTCCTAATCTTTCTGTTCAAGCGCCATCTAC | 0.96 RPM ratio (pull-down/input)
2 | GATGATTGTTCTCCCAGCTGATGAATTGGTTTGTTCGAGTAAACAAATTTTCCTAATCTTTCTGTTCAAGCGCCATCTAC | 1.13 RPM ratio (pull-down/input)
3 | GATGATTGTTCTCCCAGCTGATGAATTTTATTTATCGAGTAAACAAATTTTCCTAATCTTTCTGTTCAAGCGCCATCTAC | 2.95 RPM ratio (pull-down/input)
4 | GATGATTGTTCTCCCAGCTGATGAATTGGCTTAGTCGAGTAAACAAATTTTCCTAATCTTTCTGTTCAAGCGCCATCTAC | 0.844 RPM ratio (pull-down/input)
5 | GATGATTGTTCTCCCAGCTGATGAATTGTAGTGCTCGAGTAAACAAATTTTCCTAATCTTTCTGTTCAAGCGCCATCTAC | 1.04 RPM ratio (pull-down/input)
6 | GATGATTGTTCTCCCAGCTGATGAATTCGTGTATTCGAGTAAACAAATTTTCCTAATCTTTCTGTTCAAGCGCCATCTAC | 1.35 RPM ratio (pull-down/input)
7 | GATGATTGTTCTCCCAGCTGATGAATTCGACCGATCGAGTAAACAAATTTTCCTAATCTTTCTGTTCAAGCGCCATCTAC | 0.823 RPM ratio (pull-down/input)
8 | GATGATTGTTCTCCCAGCTGATGAATTAGTTCGTTCGAGTAAACAAATTTTCCTAATCTTTCTGTTCAAGCGCCATCTAC | 0.937 RPM ratio (pull-down/input)
9 | GATGATTGTTCTCCCAGCTGATGAATTTATGATATCGAGTAAACAAATTTTCCTAATCTTTCTGTTCAAGCGCCATCTAC | 1.33 RPM ratio (pull-down/input)
10 | GATGATTGTTCTCCCAGCTGATGAATTATTGCAATCGAGTAAACAAATTTTCCTAATCTTTCTGTTCAAGCGCCATCTAC | 1.49 RPM ratio (pull-down/input)
11 | GATGATTGTTCTCCCAGCTGATGAATTTGATTGCTCGAGTAAACAAATTTTCCTAATCTTTCTGTTCAAGCGCCATCTAC | 1.16 RPM ratio (pull-down/input)
12 | GATGATTGTTCTCCCAGCTGATGAATTACTATCATCGAGTAAACAAATTTTCCTAATCTTTCTGTTCAAGCGCCATCTAC | 1.28 RPM ratio (pull-down/input)
13 | GATGATTGTTCTCCCAGCTGATGAATTCTGGACATCGAGTAAACAAATTTTCCTAATCTTTCTGTTCAAGCGCCATCTAC | 0.937 RPM ratio (pull-down/input)
14 | GATGATTGTTCTCCCAGCTGATGAATTTACAACATCGAGTAAACAAATTTTCCTAATCTTTCTGTTCAAGCGCCATCTAC | 1.67 RPM ratio (pull-down/input)
15 | GATGATTGTTCTCCCAGCTGATGAATTTAATATGTCGAGTAAACAAATTTTCCTAATCTTTCTGTTCAAGCGCCATCTAC | 0.979 RPM ratio (pull-down/input)
16 | GATGATTGTTCTCCCAGCTGATGAATTGAATCTGTCGAGTAAACAAATTTTCCTAATCTTTCTGTTCAAGCGCCATCTAC | 0.897 RPM ratio (pull-down/input)
17 | GATGATTGTTCTCCCAGCTGATGAATTTTATATTTCGAGTAAACAAATTTTCCTAATCTTTCTGTTCAAGCGCCATCTAC | 1.07 RPM ratio (pull-down/input)
18 | GATGATTGTTCTCCCAGCTGATGAATTTTGTATGTCGAGTAAACAAATTTTCCTAATCTTTCTGTTCAAGCGCCATCTAC | 1.54 RPM ratio (pull-down/input)

Row | Sequence | binding signal
19 | GATGATTGTTCTCCCAGCTGATGAATTGTTTGATTCGAGTAAACAAATTTTCCTAATCTTTCTGTTCAAGCGCCATCTAC | 1.33 RPM ratio (pull-down/input)
20 | GATGATTGTTCTCCCAGCTGATGAATTAGTGTTGTCGAGTAAACAAATTTTCCTAATCTTTCTGTTCAAGCGCCATCTAC | 2.53 RPM ratio (pull-down/input)
21 | GATGATTGTTCTCCCAGCTGATGAATTGATGACTTCGAGTAAACAAATTTTCCTAATCTTTCTGTTCAAGCGCCATCTAC | 0.994 RPM ratio (pull-down/input)
22 | GATGATTGTTCTCCCAGCTGATGAATTATGTTGGTCGAGTAAACAAATTTTCCTAATCTTTCTGTTCAAGCGCCATCTAC | 1.87 RPM ratio (pull-down/input)
23 | GATGATTGTTCTCCCAGCTGATGAATTTCTGCAATCGAGTAAACAAATTTTCCTAATCTTTCTGTTCAAGCGCCATCTAC | 1.1 RPM ratio (pull-down/input)
24 | GATGATTGTTCTCCCAGCTGATGAATTTCATGTTTCGAGTAAACAAATTTTCCTAATCTTTCTGTTCAAGCGCCATCTAC | 0.998 RPM ratio (pull-down/input)
25 | GATGATTGTTCTCCCAGCTGATGAATTGCTCTTATCGAGTAAACAAATTTTCCTAATCTTTCTGTTCAAGCGCCATCTAC | 1.17 RPM ratio (pull-down/input)
26 | GATGATTGTTCTCCCAGCTGATGAATTTGTACCATCGAGTAAACAAATTTTCCTAATCTTTCTGTTCAAGCGCCATCTAC | 1.17 RPM ratio (pull-down/input)
27 | GATGATTGTTCTCCCAGCTGATGAATTGAGGTAGTCGAGTAAACAAATTTTCCTAATCTTTCTGTTCAAGCGCCATCTAC | 0.86 RPM ratio (pull-down/input)
28 | GATGATTGTTCTCCCAGCTGATGAATTAATGTTGTCGAGTAAACAAATTTTCCTAATCTTTCTGTTCAAGCGCCATCTAC | 2.64 RPM ratio (pull-down/input)
29 | GATGATTGTTCTCCCAGCTGATGAATTTTCCCTATCGAGTAAACAAATTTTCCTAATCTTTCTGTTCAAGCGCCATCTAC | 0.937 RPM ratio (pull-down/input)
30 | GATGATTGTTCTCCCAGCTGATGAATTTGCTTCTTCGAGTAAACAAATTTTCCTAATCTTTCTGTTCAAGCGCCATCTAC | 1.02 RPM ratio (pull-down/input)
31 | GATGATTGTTCTCCCAGCTGATGAATTACCAACATCGAGTAAACAAATTTTCCTAATCTTTCTGTTCAAGCGCCATCTAC | 1.94 RPM ratio (pull-down/input)
32 | GATGATTGTTCTCCCAGCTGATGAATTGTTGATCTCGAGTAAACAAATTTTCCTAATCTTTCTGTTCAAGCGCCATCTAC | 2.06 RPM ratio (pull-down/input)
33 | GATGATTGTTCTCCCAGCTGATGAATTACCAATATCGAGTAAACAAATTTTCCTAATCTTTCTGTTCAAGCGCCATCTAC | 1.79 RPM ratio (pull-down/input)
34 | GATGATTGTTCTCCCAGCTGATGAATTATTTCTTTCGAGTAAACAAATTTTCCTAATCTTTCTGTTCAAGCGCCATCTAC | 1.17 RPM ratio (pull-down/input)
35 | GATGATTGTTCTCCCAGCTGATGAATTTCAAATTTCGAGTAAACAAATTTTCCTAATCTTTCTGTTCAAGCGCCATCTAC | 0.846 RPM ratio (pull-down/input)
